Assay results reported in the supplement of paper PMC9950053.
Structures can show the parent of a compound that is named as a salt.

The compounds below were run on Danio rerio larvae (5 dpf) (assay: habituation (activity change first vs second 5 min of 1-s interval sound, period 17) minus DMSO control (percentage points); higher = larger habituation measure than DMSO larvae). Details: 10 µM; exposure time: 3 h pre-incubation + 3 h imaging.
Method: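 Wild-type 5 dpf zebrafish larvae (n=48 per drug, 96-well plates, 28.5 °C) were exposed to Tocris FDA-approved library compounds at 10 µM (0.1% DMSO) for 3 h before and 3 h during imaging. Images were taken every 6 s during visual and acoustic stimuli, and larvae were tracked with Z-LaP Tracker. Each measure is the treated-group mean minus the DMSO control mean (n=844), in percentage points. This mapping covers compounds with 5-character plate codes.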

Compound | habituation
COc1ccc(C(CN(C)C)C2(O)CCCCC2)cc1 (stereo unspecified) [Venlafaxine hydrochloride] | -5.52
